Bioassay records: PubChem BioAssay, National Center for Advancing Translational Sciences (NCATS)
Rows were chosen to be rich in hits. Some 21% of all compounds tested hit in one or more screens of this group.
ELG1 repair inh = qHTS screen for small molecules that inhibit ELG1-dependent DNA repair in human embryonic kidney (HEK293T) cells expressing luciferase-tagged ELG1; 330,000 compounds, 2.3% hits; Potency, µM (highest dose often 46.1 µM), inactives show top-dose activity change, negative = inhibition, actives largely listed as inhibitors; HEK293T ELG1-luciferase reporter, luminescence, 16 h; DNA damage induced by 5-fluorouridine; also: potency is read from the fitted curve at half-maximal effect; nearly all actives have a fitted effect of over 55% in size
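In this reporter screen, reduction of luminescence relative to DMSO vehicle indicated activity. Compounds and 5-fluorouridine were added together to 2,000 cells per well, incubated for 16 hr at 37 °C, then developed with ONE-Glo.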
IL-1B inflam inh = qHTS for Inhibitors of Inflammasome Signaling: IL-1-beta AlphaLISA Primary Screen; THP-1 LPS/ATP IL-1B secretion, AlphaLISA, 16 h; active compounds read low; activity change, % at 57.5 µM; 360,000 compounds, 4.7% hits; AID 743279, 2014; in the data active = activity change below about -50%; inconclusive = mostly about -30% to -49%
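Secreted IL-1B measured by AlphaLISA bead assay after 16 h compound exposure of THP-1 cells; compounds (final up to 57.5 uM) added 1 h before LPS (250 ng/mL) and ATP (1.25 mM) stimulation; lower signal means less secretion.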
DT40 TDP1 CPT = qHTS for Inhibitors of human tyrosyl-DNA phosphodiesterase 1 (TDP1): qHTS in cells in presence of CPT | chicken DT40 Tdp1-/-;hTDP1 cells + 20 nM CPT, ATP luminescence, 48 h | Potency, µM (titrated, usually from 46.2 µM), for the others: at the top dose activity change, negative = growth inhibition, actives largely listed as inhibitors | 420,000 compounds, 12% hits | AID 686979, 2013; also: potency is read from the fitted curve at half-maximal effect; nearly all actives have a fitted effect of over 55% in size
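Chicken DT40 Tdp1-/- cells complemented with human TDP1, 400 cells/well, exposed to compounds plus 20 nM camptothecin for at least 48 h at 37 C; viability read as ATP content by CellTiter-Glo luminescence.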
VP16 counter = VP16 counterscreen qHTS for inhibitors of ROR gamma transcriptional activity. Drosophila S2 Gal4-VP16 UAS-luciferase, luminescence, 20 h. Potency, µM (series often up to 53.6 µM), inactives show at the top dose activity, negative = inhibition, most hits filed as inhibitors. 310,000 compounds, 3.5% hits;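 also: Gal4-VP16 expression switched on by copper sulfate through the metallothionein promoter; potency is read from the fitted curve at half-maximal effect; nearly all actives have a fitted effect of over 50% in size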
RORg inh = qHTS for inhibitors of ROR gamma transcriptional activity. Nuclear receptor ROR-gamma (Mus musculus), P51450. Drosophila S2 Gal4-RORgamma UAS-luciferase reporter, 20 h. Potency, µM (titrated, usually from 53.6 µM), for the others: at the highest dose activity change, negative = inhibition, actives largely listed as inhibitors. 310,000 compounds, 5.4% hits. AID 2551, 2010; also: potency is read from the fitted curve at half-maximal effect; nearly all actives have a fitted effect of over 60% in size
Target sequence (P51450 whole entry, looked up, the tested form may be a part): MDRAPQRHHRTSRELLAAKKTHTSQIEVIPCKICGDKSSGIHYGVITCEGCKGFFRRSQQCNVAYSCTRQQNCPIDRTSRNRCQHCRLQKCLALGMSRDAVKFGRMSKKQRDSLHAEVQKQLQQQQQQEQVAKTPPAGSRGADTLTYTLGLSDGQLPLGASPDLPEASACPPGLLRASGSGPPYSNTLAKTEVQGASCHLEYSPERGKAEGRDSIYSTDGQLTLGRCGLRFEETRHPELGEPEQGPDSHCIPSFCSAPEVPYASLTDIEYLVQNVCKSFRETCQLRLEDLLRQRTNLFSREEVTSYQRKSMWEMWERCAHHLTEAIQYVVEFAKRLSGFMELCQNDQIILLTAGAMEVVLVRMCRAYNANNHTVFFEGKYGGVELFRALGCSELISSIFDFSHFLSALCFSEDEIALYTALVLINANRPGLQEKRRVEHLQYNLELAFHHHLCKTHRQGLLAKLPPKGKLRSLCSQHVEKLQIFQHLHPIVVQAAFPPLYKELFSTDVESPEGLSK
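Using a luciferase readout, inhibitors were identified by reduced reporter activity in Drosophila cells coexpressing a copper-inducible Gal4–ROR gamma fusion and UAS-driven Photinus luciferase, incubated 20 hr after 700 uM copper sulfate.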
TDP1 cell noCPT = qHTS for Inhibitors of human tyrosyl-DNA phosphodiesterase 1 (TDP1): qHTS in cells in absence of CPT | AID 686978, 2013 | Potency, µM (highest dose often 46.2 µM), for inactives: top-dose activity change, negative = growth inhibition, most hits filed as inhibitors | DT40 Tdp1-/- hTDP1 cells, no CPT, ATP luminescence, 48 h | 420,000 compounds, 15% hits; also: potency is read from the fitted curve at half-maximal effect; nearly all actives have a fitted effect of over 55% in size
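DT40 Tdp1-/-;hTDP1 cells, no CPT (DMSO vehicle only), 400 cells/well; compounds pin-transferred; ≥48 hr, 37 °C; CellTiter-Glo 30 min RT dark, luminescence read.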
* = called active by the depositor; ? = inconclusive; . = no result given. Unless noted, calls follow the shape of the dose curve; as a rule, active = well fitted curve in the direction sought with a large enough effect; inconclusive = small, poorly fitted or top-dose-only effect, or another doubt; inactive = no such curve, though single readings can be large; an effect the other way counts as inactive or inconclusive. % is scaled to controls: 0 for no effect and ±100 for the full control effect.

SMILES | ELG1 repair inh | IL-1B inflam inh | DT40 TDP1 CPT | VP16 counter | RORg inh | TDP1 cell noCPT
CCOc1cc(/C=N/N=C/c2ccc(O)c(OCC)c2)ccc1O | -9.0% | 34.7 | -20.9% | 2.7% | 9.1% | -8.5%
CC(C)(C)c1cccc(Cn2nnc3ccccc32)c1O | 9.0% | -1.2 | 29.1µM* | . | . | 20.6µM*
COc1ccc(-c2cc(C(F)(F)F)nc(N3CCOCC3)n2)cc1OC | -29.9% | -18.9 | ? | -14.9% | 9.6% | 10.3µM*
CN(C(=O)COC(=O)c1cccc(S(=O)(=O)N2CCOCC2)c1)C1CCS(=O)(=O)C1 (stereo not drawn) | 4.1% | 4.3 | -11.0% | . | . | 9.2%
COCCNc1ncnc2c1ncn2[C@H]1CN(Cc2ccncc2)C[C@@H](CO)O1 | . | 4.0 | -11.8% | . | . | -3.8%
O=C(NCc1ccc2c(c1)OCO2)C1CCCN(S(=O)(=O)c2cccc3cccnc23)C1 (stereo not drawn) | ? | -26.6 | ? | -8.0% | 30.2% | 16.4µM*
CC(C)(C)c1cc(Cl)c(O)c(NC(=S)NC(=O)c2cccnc2)c1 | 9.2µM* | 9.4 | 4.61µM* | 0.891µM* | 0.159µM* | 6.51µM*
Cc1ccc(CC(=O)c2ccc(Cl)cc2)cc1 | ? | -9.2 | 15.8% | 22.5% | 14.7% | -8.7%
CC(OC(=O)[C@H](C)N=C1NS(=O)(=O)c2ccccc21)C(=O)Nc1ccc(F)c(F)c1F (stereo partly drawn) | . | 33.3 | -16.6% | . | . | -14.9%
CN(C)c1ccc(N=Nc2ccccc2Br)cc1 | ? | 17.6 | -14.3% | ? | 8.91µM* | -0.2%
Cc1cc2ccccc2n1CCNC(=O)c1ccccc1 | ? | -10.5 | ? | 2.51µM* | 4.47µM* | ?
CC(=O)O[C@H]1[C@@H](O)[C@H](O)[C@H](Oc2c(O)c(C)c3c4c2[C@@H](C)CC[C@@H]4[C@@H](C)C[C@H]3C=C(C)C)O[C@H]1C | 27.3% | -2.7 | ? | . | . | 18.4µM*
COC(=O)c1scc(-c2ccc(C)cc2)c1S(=O)(=O)N1CCN(c2ccc(F)cc2)CC1 | . | . | 8.2µM* | . | . | 1.84µM*
CN(Cc1ccccc1)C(=O)CN1C(=O)NC2(CCCCCCC2)C1=O | -32.3% | 0.0 | -15.3% | . | . | ?
O=C(Cc1ccc(Cl)cc1)NCC(=O)N1CCCCCC1 | -4.6% | -5.5 | -10.8% | . | . | -0.6%
O=C1C2=CC[C@H]3C(=O)N(Cc4ccccc4)C(=O)[C@@H]3[C@@H]2[C@H](O)[C@@H]2O[C@H]12 | . | . | . | ? | 2.24µM* | .
COC(=O)c1ccc(NC(=O)c2ccc3nccnc3c2)cc1 | -7.4% | -27.3 | -23.6% | 17.5% | ? | 29.1µM*
NC(=S)N=Nc1c(O)[nH]c2c(Cl)cc(Cl)cc12 | . | ? | 16.4µM* | . | . | 4.61µM*
O=C(COc1ccccc1Br)c1ccc2c(c1)OCO2 | ? | -12.0 | 0.4% | . | . | -24.3%
C=CCN=C1NN=C(c2cc(C)n(CCOC)c2C)CS1 | ? | -12.8 | -7.4% | -83.3% | 1µM* | -2.4%
CCOc1ccc(C(=O)N(Cc2nc(-c3cccc(C)c3)no2)C(C)C)cc1 | . | . | 20.6µM* | . | . | ?
CCS(=O)(=O)N1CCC(C(=O)NCCN2CCN(Cc3ccccc3)CC2)CC1 | -8.2% | 13.3 | -13.7% | -3.4% | -0.6% | -9.4%
Fc1ccccc1CCNc1c2c(nc3ncnn13)CCCC2 | 8.8% | -0.8 | 9.2µM* | 6.3% | 19.6% | 5.17µM*
NC(=S)Nc1ccccc1Br | 0.0% | 4.4 | -2.6% | 35.5µM* | ? | ?
Nc1ncnc2c1ncn2[C@@H]1O[C@H](CNCc2ccccc2)[C@@H](O)[C@H]1O | 14.8% | 6.3 | -27.4% | . | . | -19.9%
SMILES | ELG1 repair inh | IL-1B inflam inh | DT40 TDP1 CPT | VP16 counter | RORg inh | TDP1 cell noCPT
N#C/C(=C\c1ccccc1)C(=O)Nc1cccnc1 | -18.6% | 12.5 | 0.7% | -5.7% | -10.2% | 6.5%
O=C(/C=C/c1cccs1)NNC(=O)c1ccccc1 | ? | 0.0 | -12.8% | . | . | 18.5%
C[C@H](CO)N1C[C@H](C)[C@H](CN(C)C(=O)c2ccccc2)OCc2cnnn2CCCC1=O | . | 6.1 | -26.5% | . | . | 8.1%
CS(=O)(=O)N1CCC[C@@]2(CCN(Cc3nccs3)C2)C1 | . | . | 9.5% | -11.0% | 2.6% | -6.3%
Cc1cccc(NC(=O)CSCC(=O)N(C)CCOc2ccc(Cl)cc2)c1 | -0.5% | ? | -9.4% | . | . | ?
CC(C)c1cc(C(=O)N2CCCC(CCC(=O)NCc3ccccc3F)C2)n(C)n1 (stereo not drawn) | ? | 21.7 | ? | ? | 9.8% | 13µM*
COC(=O)c1ccc(NC(=O)c2cc3sccc3n2C)cc1 | 10.2% | 6.2 | 29.1µM* | -12.1% | 38.0% | ?
COc1cc(/C=C/C2=NC(=O)C(C)(C)O2)ccc1O | 25.9µM* | -21.8 | ? | 19.7% | -24.8% | -12.4%
COc1ccc(C2NC(=S)NC3=C2N2CCC3CC2)cc1 (stereo not drawn) | ? | -11.0 | 2.8% | 0.6% | -2.0% | 1.6%
CC(=NO)c1ccc2c(c1)Cc1cc([N+](=O)[O-])ccc1-2 | . | -9.3 | ? | . | . | 13µM*
O=C(CN1CCCc2ccccc21)N/N=C/c1ccc(F)cc1F | -26.8% | -2.1 | 20.6µM* | -2.5% | 28.6% | 14.6µM*
CCOc1ccc(-n2c(C)cc(/C=N/N(C)C)c2C)cc1 | -6.1% | 27.5 | 9.2µM* | 7.0% | 9.4% | 7.31µM*
Cc1ccc(S(=O)(=O)NCC(=O)Nc2ccc(C(F)(F)F)cc2)cc1 | -8.8% | 8.0 | ? | -4.8% | -7.5% | ?
Cn1ncc2c(=S)nc(Cl)[nH]c21 | . | -19.0 | ? | . | . | ?
